Shown is part of a subset that was picked to be rich in hits.
TTR transcr act: TTR transcription activation, primary screen. SH-SY5Y TTR promoter Gaussia luciferase, luminescence; 100% = recombinant luciferase protein wells. activation, % at 16.7 µM. 1.3% of 92,000 active;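 active = activation above the mean of all tested compounds plus 3 SD, cut at about 9.5% in these data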;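 note: cells exposed to compounds for one day before reading; 0% = median of all test compound wells on the plate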
HuH7 TTR inh: counter-screen for TTR activators: TTR transcription inhibitors in HuH7 cells | 4% of 1,100 active | HuH7 TTR promoter-Gaussia luciferase reporter, luminescence | AID 1117279 | inhibition, % at 16.7 µM | shares compounds with TTR transcr act;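 active = average inhibition above the solvent-only control wells' mean plus 3 SD, cut at about 15% in these data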;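 note: 0% = cells with DMSO only and 100% = cells with inhibitor control FD; inhibitors lower well luminescence so higher value means more inhibition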
TTR up confirm: human TTR transcription activation, confirmation; shares compounds with TTR transcr act; SHSY5Y TTR promoter Gaussia luciferase, luminescence; 100% = purified Lucia enzyme wells, no cells; activation, % at 16.7 µM; 1,100 tested, under 10 active; AID 1117280;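 active = mean activation above a set limit taken from the earlier primary screen, cut at about 11% in these data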;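 note: 0% = DMSO-treated cells and 100% = recombinant Lucia luciferase without cells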
The depositor's hits bear a star.

SMILES	TTR transcr act	others
COC(=O)c1ccc(CN2C(=O)c3ccccc3C2=O)o1	0
C[C@H]1C2CC(OC(=O)Nc3ccccc3C(F)(F)F)C(C2)[C@H]2CCCCN21 (some centres undefined)	0
COc1ccc(/C=N/N2CCN(C)CC2)c(OC)c1OC	4
Cc1c2ccccc2nc2ccccc12	-2
C=CCN1C(=O)[C@H](CC(=O)NCc2ccc(OC)c(OC)c2)[C@@]2(C(=O)OCC)CCCC=C12	0
C=CCN1CC(COc2ccc(OC)cc2)OCCS1(=O)=O (centres undefined)	1
O=C1CCCC/C1=C/Nc1cccc(C(F)(F)F)c1	0
O=C1CSCC(=O)N1c1ccccc1	34*	HuH7 TTR inh=-9;TTR up confirm=0
Oc1ccc(C=NN=Cc2ccco2)c(O)c1	3
Nc1[nH]c(C(=O)c2ccccc2)c(-c2ccc(O)cc2)c1C(=O)NCCc1c[nH]c2ccccc12	-2
COc1cc(/C=C2/C(=N)N3OC(C)=CC3=NC2=O)ccc1OCCOc1ccc(C)cc1	2
O=C(Nc1ccc(F)cc1)OCc1cn(Cc2cccc(C(F)(F)F)c2)nn1	-1
Cc1ccc(N(C(C)C(=O)O)S(=O)(=O)c2c(C)[nH]c(=O)[nH]c2=O)cc1 (centres undefined)	10*	HuH7 TTR inh=-13;TTR up confirm=0
Cc1ccc(CC(=O)NC2CCCc3ccccc32)cc1C (centres undefined)	-1
Cc1cnc(NC(=O)CCCc2nc3ccccc3s2)s1	13*	HuH7 TTR inh=16*;TTR up confirm=1
O=C(C1CCCCC1)N1C[C@H](n2cc(-c3ccc(F)cc3)nn2)[C@@H](O)C[C@@H]1c1ccc(Cl)cc1	1
CC(C)CCN1CCC[C@]2(N[C@H](c3ccccc3)[C@@H]3C(=O)N(Cc4ccccc4)C(=O)[C@@H]32)C1=O	2
CCC1(C)Cc2ccccc2C(=S)N1 (centres undefined)	9.7*	HuH7 TTR inh=-5;TTR up confirm=0
COc1cccc(N(C)C(=O)[C@@H](C2CC2)[C@@H](O)c2ccc(C(C)=O)cc2)c1	5
COCC(=O)N[C@H]1C[C@@H]2O[C@@H](CO)CC[C@@H]2O[C@@H]1CCc1ccc(-c2ccccc2)cc1	6
COc1ccc2ccccc2c1-c1c(C(=O)c2ccc(Br)cc2)[nH]c(N)c1C(=O)NC1CCCCC1	0
O=C(Nc1ccccc1)OC1CC2CC1[C@H]1CCCCN1[C@H]2Cc1ccccc1 (some centres undefined)	-1
CC(=O)NC(Cc1ccccc1)P(=O)(O)O (centres undefined)	-2
Cn1ccsc1=NC(=O)c1ccccc1F	0
COc1cc(OC)c(NC(=O)c2cccc(F)c2)cc1Cl	-2
SMILES	TTR transcr act	others
O=C(Nc1ccccc1)Nc1nc2ncccn2c1-c1ccc(C(F)(F)F)cc1	-2
c1ccc2sc(-c3csc4c3CCNC4)nc2c1	3
CCOC(=O)N1CCN(C(=O)CNC(=O)c2nn(-c3ccc(OC)cc3)c(=O)c3ccccc23)CC1	15*	HuH7 TTR inh=-18;TTR up confirm=1
C=CCN1C(=O)[C@@H](CC(=O)N2CCCC2)[C@]2(C(=O)OC)CCCCC=C12	2
O=C1NC(=O)N(C2CCCCC2)CC1Br (centres undefined)	25*	HuH7 TTR inh=-4;TTR up confirm=-1
CC(=O)c1cnc2cc(-c3cccc(Br)c3)nn2c1C	9.7*	HuH7 TTR inh=-1;TTR up confirm=0
O=S(Cc1ccccc1)c1ccccc1 (centres undefined)	1
COc1cc(NC(=S)N(C)CCC#N)c(OC)cc1Cl	11*	HuH7 TTR inh=-6;TTR up confirm=-1
CNC(=O)C[C@@H]1CC[C@@H]2[C@H](COc3ccc(NC(=O)c4cccc(F)c4)cc3C(=O)N2C)O1	3
COc1ccc(C2CC(c3cccs3)=NN2C(=S)Nc2ccccc2)cc1OC (centres undefined)	1
O=C(Nc1cccc(Br)c1)OC1CC2CC1[C@H]1CCCCN1[C@H]2Cc1ccccc1 (some centres undefined)	1
CC(C)C[C@H](NC(C)(C)C(=O)NC1CCCCC1)C(=O)NCC(c1ccccc1)c1ccccc1	-1
C=CCN1C(=O)[C@@H](CC(=O)N2CCN(C(=O)C3CC3)CC2)[C@]2(C(=O)OC)CCCCC=C12	0
Cc1ccc(-c2nn(-c3ccccc3)cc2NC(=O)c2ccccc2)cc1	13*	HuH7 TTR inh=1;TTR up confirm=-1
CCN1C(=O)[C@H]2[C@@H](c3ccccc3)N[C@]3(CCCN(Cc4ccccc4)C3=O)[C@H]2C1=O	0
CN(Cc1ccccc1)C(=O)OCc1cn(Cc2cccc(C(F)(F)F)c2)nn1	1
CCCCOCCCNC(=O)C[C@H]1C(=O)N(Cc2ccc(OC)cc2)C2=CCCCC[C@@]21C(=O)OC	0
CC1(c2nnnn2-c2ccc3ccccc3c2)CSCC(=O)N1C1CC1 (centres undefined)	0
COc1cc(/C=C(\C#N)C(=O)NC(C)C)cc(Cl)c1O	0
O=C(OCc1cn(Cc2cccc(F)c2F)nn1)N1CCCC1	1
Cc1ccc(CNC2CCC23CCC(c2ccccc2)CC3)o1 (centres undefined)	-1
O=S1(=O)c2ccc(N3CCC[C@@H]3CO)cc2O[C@@H]2CCN1C2	2
CCn1c(COc2ccc3c(c2)OCO3)nnc1SCC(=O)O	13*	HuH7 TTR inh=-5;TTR up confirm=0
COC(=O)[C@]12C[C@H](CC(=O)NCCc3ccccc3OC)C(=O)N(Cc3cccc4ccccc34)C1=C[C@H](C(C)(C)C)O[C@@H]2C	1
O=C(Oc1cc(=O)oc2ccccc12)c1ccccc1	14*	HuH7 TTR inh=0;TTR up confirm=0
SMILES	TTR transcr act	others
O=C(Nc1ccc(F)cc1)OC[C@@H]1CSCCS(=O)(=O)N1	1
O=c1cc(O)c2sc(Nc3ccc(Cl)c(F)c3)nc2[nH]1	9.9*	HuH7 TTR inh=17*;TTR up confirm=-1
O=C(NCc1ccc(Cl)cc1)O[C@H]1CC[C@@]23CCCN2C(=O)CCC[C@H]3C1	1
Cn1nnnc1NCc1cccc(Cl)c1	0
Cc1cc(N2CCC[C@@H]2C)nc2ccccc12	4
O=C(NCc1ccccc1)C1CCN(c2nc(-c3ccc(Br)cc3)cs2)CC1	-1
Cc1ccccc1C(=O)NCC(=O)NNC(=O)c1cccc(Cl)c1	19*	HuH7 TTR inh=-12;TTR up confirm=0
C[C@@H]1CCCN1c1cccc2c1S(=O)(=O)N(C1CC1)CCCO2	1
C=CCN1C(=O)[C@H](CC(=O)N2CCN(C(=O)c3ccco3)CC2)[C@@]2(C(=O)OCC)CCCC=C12	3
COC(=O)[C@]12CCCCC=C1N(Cc1ccc(OC)cc1)C(=O)[C@@H]2CC(=O)NCc1ccc(OC)c(OC)c1	-2
COc1ccc(Cn2ccc3ccc(-c4ccc5ccn(C(=O)C6CC6)c5c4)cc32)cc1	2
Cc1cc(C)nc(SCCC(=O)Nc2cccc3ccccc23)n1	13*	HuH7 TTR inh=-10;TTR up confirm=2
COC[C@@H]1CCCN1c1cccc2c1S(=O)(=O)N(C1CC1)CCCO2	-1
Nc1[nH]c(C(=O)c2ccccc2)c(-c2ccc3ccccc3c2)c1C(=O)NCCc1ccc(Cl)cc1	4
C[C@H]1[C@@H](OC(=O)Nc2cc(Cl)ccc2Cl)CC[C@@]23CCCN2C(=O)CCC[C@@H]13	-1
CCN1CCN(S(=O)(=O)c2cccc3nsnc23)CC1	5
